# Screens (PubChem BioAssay)
# Sampled rows, rich in hits. Any-hit rate of the full collection: about 12%.
# Sfp PPTase inh: Sfp phosphopantetheinyl transferase inhibition | Q9F4F7 | Biochemical Sfp PPTase activity, qHTS | AID 1490 | 310,000 compounds, 3.5% hits | Potency, µM, for the others: largest response in the series, negative = inhibition, most hits filed as inhibitors;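 also: the enzyme is Sfp with the accession as filed and its product quenches rhodamine fluorescence; 0% = enzyme reaction without inhibitor and -100% = no enzyme wells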
#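 Reaction rates are the 30-min fluorescence difference (ex 525, em 598 nm) in wells containing 15 nM Sfp, 5 uM rhodamine-CoA and 12.5 uM BHQ-2-YbbR at pH 7.6 with 10 mM MgCl2.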
# BAZ2B inh: blocks human BAZ2B; AlphaScreen BAZ2B-H3K14Ac peptide displacement; AID 504333; Potency, µM (doses to about 114 µM), for the others: at the top dose activity change, negative = inhibition, actives largely listed as inhibitors; 360,000 compounds, 4.4% hits; also: % is scaled to controls: 0 for no effect and ±100 for the full control effect; nearly all actives have a fitted effect of over 60% in size
#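 BAZ2B (50 nM) with biotin-H3(5-23)K14Ac peptide (50 nM) in PBS pH 7.4, 0.01% Tween-20, preformed 30 min, then compound 30 min at room temperature; top concentration 110uM. AlphaScreen streptavidin donor/nickel chelate acceptor beads (10 ug/mL final), 20 min dark, signal read.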
# L3MBTL1 inh: L3MBTL1 (human) inhibition; AID 485360; 230,000 compounds, 0.66% hits; Q9Y468; Potency, µM (top dose mostly 57.1 µM), without a hit: at the highest dose activity, negative = inhibition, hits mostly inhibitors; AlphaScreen L3MBTL1–H3K9me1 peptide binding; also: % is scaled to controls: 0 for no effect and ±100 for the full control effect; nearly all actives have a fitted effect of over 60% in size
#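 L3MBTL1 (50 nM) pre-complexed 30 min with biotinylated H3(1-15)K9me1 peptide (75 nM), then compounds added for 30 min at room temperature; AlphaScreen streptavidin donor/nickel chelate acceptor beads (10 ug/mL final) read after 30 min dark incubation.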
# JMJD2A Tudor inh: JMJD2A Tudor domain (human) inhibition. O75164. AlphaScreen JMJD2A-Tudor / H3K4me3 peptide binding. Potency, µM (doses to about 114 µM), for the others: top-dose activity change, negative = inhibition, most hits filed as inhibitors. 390,000 compounds, 4.4% hits; also: % is scaled to controls: 0 for no effect and ±100 for the full control effect; nearly all actives have a fitted effect of over 50% in size
# G9a inh: blocks human histone lysine methyltransferase G9a. AID 504332. G9a H3K9 monomethylation, AlphaScreen, 2 h. Potency, µM (titrated, usually from 102 µM), inactives show at the highest dose activity, negative = inhibition, usual class: inhibitors. 350,000 compounds, 8.8% hits; also: % is scaled to controls: 0 for no effect and ±100 for the full control effect; nearly all actives have a fitted effect of over 75% in size
#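 AlphaScreen detection with an anti-monomethyl H3K9 antibody quantified product after a 2 h room-temperature reaction containing 500 nM biotinylated H3K9 peptide, 20 µM SAM and 20 nM enzyme, which had been preincubated 15 min with compound.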
# HP1b binding inh: inhibitors of HP1-beta chromodomain binding to methylated histone tails. 390,000 compounds, 0.56% hits. Potency, µM (titrated, usually from 114 µM), inactives show at the highest dose activity change, negative = inhibition, actives largely listed as inhibitors. AlphaScreen HP1-beta / biotin-H3K9me3 peptide binding. P83916; also: nearly all actives have a fitted effect of over 70% in size
#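 HP1-beta protein (50 nM final) preincubated 30 min at room temperature with biotinylated H3(1-18)K9me3 peptide (50 nM) in PBS pH 7.4, 0.01% Tween-20, then compound added for 30 min. AlphaScreen streptavidin donor/nickel chelate acceptor beads (10 ug/mL final), 30 min dark, luminescence read.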
# The depositor's hits bear a star; ? = inconclusive; · = no result given; [ ] = remark or other dose. Calls follow the shape of the dose curve; as a rule, active = well fitted curve in the direction sought with a large enough effect; inconclusive = small, poorly fitted or top-dose-only effect, or another doubt; inactive = no such curve, though single readings can be large; an effect the other way counts as inactive or inconclusive. Potency is read from the fitted curve at half-maximal effect.
SMILES,Sfp PPTase inh,BAZ2B inh,L3MBTL1 inh,JMJD2A Tudor inh,G9a inh,HP1b binding inh
COc1ccc(OC)c(NC(=O)C2C3CCC(C3=C(C)C)C2C(=O)O)c1 (stereo not drawn),40µM*,-26%,-5%,?,8.9µM*,6%
COc1ccccc1-c1cc(N)n(S(=O)(=O)c2cccc3nsnc23)n1,11%,?,·,?,50µM*,-41%
Oc1cccc(/C=N/N2CCN(C3c4ccccc4-c4ccccc43)CC2)c1,28%,?,-1%,40µM*,?,?
Cc1ccc(CNC(=O)COC(=O)c2cc(C)oc2C)cc1,·,11%,3%,-13%,10%[2.33 µM],28%
COCc1n[nH]c(=S)n1-c1ccccc1,-20%,2%,·,40µM*,40µM*,38%
CCOC(=O)c1c(C)[nH]c(C)c1S(=O)(=O)N1CCC(C(=O)N2CCN(c3cccc(C)c3)C(C)C2)CC1 (stereo not drawn),·,79µM*,·,?,-28%[59 µM],15%
O=C1C2C3CCCC3=C3CCCC3C2C(=O)N1c1ccccc1 (stereo not drawn),-22%,-6%,-16%,15%,20µM*,20%
N#CC1=C(N)C(C#N)(C#N)[C@H](c2cccnc2)[C@H]2CN(C(=O)OCc3ccccc3)CC=C12,-20%,-21%,-14%,-9%,50µM*,29%
CNc1ccc(N=Nc2cccc3ncccc23)cc1,·,·,·,14µM*,·,40µM*
CSc1nsc(SC)c1C(=O)Nc1ccc(C)cc1,7%,?,4%,-12%,25µM*,23%
Oc1ccc(-c2cn3c(n2)SCC3)cc1,-2%,-11%,·,-28%,8.9µM*,1%
Cc1cc(C(=O)NC(C)C2CCCO2)c(C)o1 (stereo not drawn),7%,-4%,3%,-8%,22%,21%
Cc1ccc(-c2ccc(C3C4C=CCCC4(C)C(=O)N3Cc3ccccc3)c(F)c2)cc1 (stereo not drawn),?,·,·,-28%,·,32%
C=CCn1c(Cc2c[nH]c3ccccc23)n[nH]c1=S,?,-7%,-21%,8.9µM*,6.3µM*,-4%
Cc1cccc(NC(=O)c2ccc(Cl)c(S(=O)(=O)N3CCc4ccccc43)c2)n1,·,16%,12%,-15%,-26%[12.7 µM],12%
COc1ncc2nc(-c3cc(F)cc(F)c3)c(=O)n(CCc3ccccc3)c2n1,?,·,·,·,-5%[12.7 µM],·
CCCCCCCCCCCCC/C=C/[C@@H](O)[C@H](CO)N(C)C,15%,·,·,·,21%[59 µM],·
O=C(Cc1ccccc1)N(Cc1cccnc1)c1nc2c(F)cccc2s1,·,-6%,·,40µM*,6%[59 µM],26%
Cc1ccc(C(c2sc3nc(-c4ccco4)nn3c2O)N2CCCC2)cc1 (stereo not drawn),·,-21%,·,-19%,-8%[59 µM],8%
CCc1cccc(NC(=O)C2CCCN2S(=O)(=O)c2ccc3nc(-c4ccccc4)[nH]c3c2)c1 (stereo not drawn),·,-29%,·,-15%,-31%[59 µM],27%
CNC(=S)NNC(=O)c1sc2cc(C(F)(F)F)cnc2c1-c1cccnc1,19%,-18%,14%,-14%,?,-9%
COC(=O)c1ccc(/C=N/Nc2nc(-c3ccccc3)cs2)cc1,-13%,-2%,-6%,-17%,?,26%
CC1CCN(CC(=O)Nc2ccccc2-c2ccccc2)CC1,9%,19%,-11%,-3%,0%[59 µM],33%
Cn1c(=O)c2nc(SCC(=O)Nc3ccc(Cl)c(Cl)c3)n(C)c2n(C)c1=O,·,0%,·,5%,-3%[59 µM],65%
COc1ccc(NC(=O)CSc2nnc(C)n2C2CCCCC2)cc1,-10%,-9%,·,-11%,?,3%
SMILES,Sfp PPTase inh,BAZ2B inh,L3MBTL1 inh,JMJD2A Tudor inh,G9a inh,HP1b binding inh
O=c1c2ccccc2[nH]c(=S)n1CCN1CCCC1,3%,-13%,-8%,-28%,18µM*,13%
CC1CCN(c2oc(Cc3cccc4ccccc34)nc2C#N)CC1,9%,?,?,?,8.9µM*,?
COc1cc(OC)c2c(C)cc(=O)oc2c1C(CCN1CCOCC1)c1ccc(N(C)C)cc1 (stereo not drawn),-10%,40µM*,·,50µM*,-4%[12.7 µM],?
C/C(O)=C(/C=Nc1ccccc1)C(=O)Nc1ccccc1,17%,1%,4%,8%,15%,50%
CC(=O)Nc1ccc(S(=O)(=O)NNc2ccc([N+](=O)[O-])cc2)cc1,22µM*,50µM*,-3%,6.3µM*,1.3µM*,?
CNS(=O)(=O)c1ccc(NC(=S)Nc2ccc3c(c2)OCO3)cc1,45µM*,-19%,14%,-19%,·,-21%
Cc1cc(NS(=O)(=O)c2ccc(NC(=O)CSc3nc4ncc(Br)cc4[nH]3)cc2)nc(C)n1,19%,-14%,1%,-17%,?,20%
